This is a sample that favours compounds with a hit; in the whole collection about 2.4% have one here.
D2 ag-1 – Beta-Arrestin HTS for Positive Allosteric Modulators of the Human D2 Dopamine Receptor: Agonists; DiscoveRx PathHunter D2 beta-arrestin, luminescence, 90 min; 100% = 57 uM dopamine signal; activation, % (no concentration beside the values); hit rate 0.084% among 360,000; AID 624465, 2012; in the data active = activation above about 40%; inconclusive = between about 15% and that limit
Target sequence (P14416 whole entry, looked up): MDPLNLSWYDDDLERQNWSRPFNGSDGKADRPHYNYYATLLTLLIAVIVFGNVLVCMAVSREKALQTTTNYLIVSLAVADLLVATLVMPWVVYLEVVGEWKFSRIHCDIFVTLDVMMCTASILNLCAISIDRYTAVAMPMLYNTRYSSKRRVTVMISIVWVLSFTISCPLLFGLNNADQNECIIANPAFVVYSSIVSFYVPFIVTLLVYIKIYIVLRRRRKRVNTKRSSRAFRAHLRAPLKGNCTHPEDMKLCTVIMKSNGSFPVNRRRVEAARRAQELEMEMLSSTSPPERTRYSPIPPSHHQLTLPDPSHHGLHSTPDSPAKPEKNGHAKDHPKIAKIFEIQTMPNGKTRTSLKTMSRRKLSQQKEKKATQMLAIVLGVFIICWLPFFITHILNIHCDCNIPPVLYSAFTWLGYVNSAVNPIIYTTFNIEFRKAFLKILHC
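Agonist mode: compounds alone added to overnight-plated D2 PathHunter cells for 90 min at 37 C, with 57 uM final dopamine (EC100) defining full response. Beta-arrestin recruitment detected by chemiluminescent reagent, read after 1 h at ambient temperature.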
D2 antagonist – HTS Assay for Allosteric Antagonists of the Human D2 Dopamine Receptor: Primary Screen for Antagonists; D(2) dopamine receptor (Homo sapiens), P14416; HEK293 TREx D2 cells, calcium flux, dopamine EC80; inhibition, % at 10 µM; hit rate 2% among 340,000; AID 485344, 2010; in the data active = inhibition above about 30%; inactive = below that, where a call was filed; also: 0% is about no effect
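Cells plated overnight at 30 C with tetracycline; no-wash calcium dye, 30–90 min RT; 10 s baseline; compound pinned; 180 s read; EC80 dopamine added; another 180 s read.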
D2 PAM-1 – HTS Assay for Positive Allosteric Modulators of the Human D2 Dopamine Receptor: Primary Screen for Potentiators | potentiation, % at 10 µM | hit rate 0.34% among 340,000 | AID 485347, 2010 | HEK293 T-REx D2, calcium flux, EC20 dopamine potentiation;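 active = potentiation over 3 SD above the plate norm, cut at about 30% in these data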; also: 0% is about no effect
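Tetracycline-induced Hek293 Trex D2 cells, force-coupled to calcium, loaded with no-wash calcium dye. Compound added with 180 s kinetic read for agonism, then EC20 dopamine and a further 180 s read for potentiation.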
D2 PAM-2 – Beta-Arrestin HTS for Positive Allosteric Modulators of the Human D2 Dopamine Receptor: Potentiators. D(2) dopamine receptor (Homo sapiens), P14416. DiscoveRx D2 beta-arrestin cells, luminescence, 90 min; 100% = 57 uM dopamine signal. potentiation, % (concentration not given with the values). hit rate 0.23% among 360,000. AID 624464, 2012; in the data active = potentiation above about 50%; inconclusive = mostly about 30% to 49%
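PathHunter D2 cells, attached overnight at 37 deg C, received compound in DMSO plus dopamine at EC20 (50 nM final) for 90 min at 37 deg C. Beta-arrestin recruitment was read as luminescence after 1 h with detection reagent at ambient temperature.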
D2 ag-2 – HTS Assay for Allosteric Agonists of the Human D2 Dopamine Receptor: Primary Screen for Agonists; activation, % at 2 µM; HEK293 T-REx D2 cells, calcium flux agonist mode; hit rate 0.53% among 340,000; AID 485358, 2010; D(2) dopamine receptor (Homo sapiens), P14416;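 active = activation over 3 SD above normal in the single-dose calcium agonist read, cut at about 30% in these data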; also: 0% is about no effect
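HEK293 Trex D2 cells, tetracycline-induced, o/n 30 C 5% CO2; no-wash Ca dye, RT 30–90 min; 10-cycle baseline, 23 nl cpd added, kinetic Ca read 180 s; agonist hits = positive Ca response.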
Active calls of the source: *; u = inconclusive; x = no result given.

SMILES	D2 ag-1	D2 antagonist	D2 PAM-1	D2 PAM-2	D2 ag-2
CCn1cc(C(=O)N2CCN(c3cccc(C)c3C)CC2)c2cc(OC)c(OC)cc2c1=O	x	x	10.6	x	x
Cc1c(C(=O)N2CCCC2)oc2c1-c1nn(CC(=O)NCc3ccccc3Br)cc1CC2	x	x	-0.3	x	-1.5
COc1ccc(Cl)cc1NC(=O)CN(C)C(=O)CCNC(=O)c1ccccc1OC	-2.2	30.6*	-9.8	-22.3	0.3
c1ccc(Cc2nnc3n2CCCCC3)cc1	-1.3	-7.4	-3.7	-14.5	0.0
COCC1CCN(Cc2c(C(=O)N3CCN(C4CCCCC4)CC3)nc3ccccn23)C1 (stereo not drawn)	-4.3	-14.0	-5.1	-49.5	0.3
CC1CCN(CCCNC(=O)c2cn(C)c3ccc(S(=O)(=O)N(C)C4CCCCC4)cc3c2=O)CC1	x	x	11.4	x	-0.8
N#Cc1c(F)cccc1N1CCOCC1	-5.6	-30.1	34.8*	-20.2	0.2
Cc1cc(C)c(C#N)c(N2CCCC2)n1	-1.4	6.3	1.8	-2.3	-1.0
Clc1ccccc1/C=N/N1CCN(Cc2ccccc2)CC1	-0.3	-9.1	-7.5	-5.6	0.3
CCC1CCCCN1CCCNC(=O)CSc1nc2nc(C)c(Cc3ccccc3Cl)c(C)n2n1 (stereo not drawn)	-5.0	-5.9	30.9*	-17.3	0.1
Cc1cccc(NC(=O)c2ccc(Cn3nc(N4CCN(c5ccccc5)CC4)ccc3=O)o2)c1C	x	x	-4.1	x	-0.1
O=C(c1cc2nc(-c3cccs3)cc(C(F)(F)F)n2n1)N1CCCc2ccccc21	-2.1	31.2*	-3.0	-18.3	0.1
N#Cc1c(NC(=O)/C=C/c2ccco2)sc2c1CCCC2	-4.9	57.3*	-21.7	-34.5	0.1
COc1ccc(C(=O)NCCn2cc(SCC(=O)NCCc3ccc(OC)c(OC)c3)c3ccccc32)cc1	x	x	3.2	x	-0.2
Cc1ccc(NC(=O)NCCN2CCCCC2)cc1Cl	-1.9	-19.0	-28.1	-10.1	1.0
Fc1ccc(/C=N/n2c(C3CCCCC3)n[nH]c2=S)cc1	u	50.2*	7.1	-5.9	0.2
Cc1cc(C)n(CCC(=O)N2CCN(S(=O)(=O)c3ccccc3)CC2)n1	-6.0	0.6	x	-8.0	0.1
COc1ccc2c(c1)c(=O)c(S(=O)(=O)c1ccccc1)cn2CC(=O)Nc1ccc(C)c(Cl)c1	x	x	-24.9	x	0.9
Cc1ccccc1-c1cc2nc(NCc3ccc(N(C)C)cc3)n(C)c(=O)c2s1	8.3	x	x	-8.3	x
O=C(CN1CCN(c2ccccc2)CC1)NC(=O)NCc1ccco1	1.5	-15.0	-11.2	-0.5	38.9*
Cn1cc(CN2CCN(c3ccccc3)CC2)c2ccccc21	7.3	80.9*	-15.8	-10.1	74.1*
CCCCn1c(SCC(=O)c2ccc(OC)c(OC)c2)nc2cc(S(N)(=O)=O)ccc21	-1.3	14.3	3.1	2.4	0.2
CCc1cc2ccc(OC)cc2nc1SCC(=O)NNC(C)=O	-6.0	57.4*	-1.9	-3.6	-2.6
CCOCCCNC(=O)c1cc2c(=O)[nH]c3ccccc3c2s1	u	58.4*	-13.3	8.4	38.6*
CCOC(=O)/C(=C/c1ccc(N2CCC(c3ccccc3)=N2)cc1)C(C)=O	-0.9	16.3	-24.2	0.1	36.9*
O=c1[nH]c(-[n+]2ccccc2)c(/C=N/NC([S-])=Nc2ccccc2)s1	-1.2	15.1	6.5	-8.6	30.4*
CCCCCn1c(S(=O)(=O)O)nc2ccccc21	0.2	-11.4	-9.6	2.9	0.2
Cc1cc(C)nc(NC(C)(C)C(=O)O)n1	2.0	32.5*	-16.7	-5.6	-0.6
